Laboratory results reported in the OligoGym collection.

Target: ORC1
Test: pooled miR-30 sensor sort-seq; sequence = guide strand
Conditions: shRNA
Note: reference of the scale not given here.

Sequence | sensor-assay potency score (higher = more potent)
TCTCGGTGGAACAACCTTCTGT | -0.225
TAAGAGAGTCCAGTCTCTCTGG | -0.254
TTTTCGAAGCTGCAATTCGGGT | -1.44
TACAGCAGAAACATGCAGCCTC | 0.436
TTGCACATAGACTTGGTGGGGC | 0.793
TTTCGATCCAACAAGGGCCTGC | 0.15
TTTACTATTACCTAGAAACCGA | -0.315
TCAATCAACACAAACTGTCCAA | 0.619
TTTGGTAGTGCAGTTTTCGATC | -0.734
TAGAGTCTGAAATCTCTGCTGC | 0.498
TAGAGGTCGCTTCATTCTGGGC | -1.24
TCATTTTTCAGATTCGTCGGTA | 0.261

Target: ORM2
Test: as above
Conditions: shRNA

Sequence | sensor-assay potency score (higher = more potent)
TGGAGTTATAGAAGCACTGGTT | -0.607
TACATGACATCTGACCTGGGAA | -0.156
TAAGGAACAGCAGGTGAGCAAC | -1.17
TCATCGTCCAGGTAGGAACCAA | -0.639
TTATCCTTTTTCCAGTCGGTGT | -1.32
GTGTACATGACATCTGACCTGG | -0.944
TGTACATGACATCTGACCTGGG | 0.548
TTATAGAAGCACTGGTTCTGGC | -0.114
ATCAAGGTCTTGGTGTCCCTAA | -0.929
TTCTTCTCATCGTCCAGGTAGG | -0.591
TGGACATTCAGGTAACTGGAGT | -0.96
TAGAAGCACTGGTTCTGGCGGG | -0.234

Target: OSBP2
Test: as above
Conditions: shRNA

Sequence | sensor-assay potency score (higher = more potent)
TCTAGTACATTGTCTGCTGAGC | -0.715
TAAGTGGATGGCACCTAGCGGC | -0.606
TTGTGAACAGTTGAGGTGCTCT | -0.621
TTCAGTACTAAATTGAGTGCAT | 0.314
TTCTCTTCCTCCGAGCTGCAGC | -0.929
TTGATCATAGCATTGGATGTGA | 0.46
TAGGAGGACACAGAGAAGGCGG | -0.227
TTGCCCAGCACGAACCAGCGGC | -0.788
TACACTGTCTTCTGCTTCCCGT | -0.671
TTGACTTTGGATGAACCCTTGG | -0.284
TTGGAGAACACGTAGTGCGCAG | -0.163
ATCTAGTACATTGTCTGCTGAG | -0.399

Target: OSBPL11
Test: as above
Conditions: shRNA

Sequence | sensor-assay potency score (higher = more potent)
TTCTTTACCACTTTGGTCTTGC | 0.433
TTGACTTGGTCTCCTCTGCGAT | -0.7
TTGTGCTTTACTTCAGCTGTAA | -0.271
TACATTCTGCATAAAATCCTGA | 0.486
